IL-1B inflam inh – blocks inflammasome-driven IL-1 beta release; THP-1 LPS/ATP IL-1B secretion, AlphaLISA, 16 h; hits give low values; activity change, % at 57.5 µM; 360,000 compounds, 4.7% hits; AID 743279; in the data active = activity change below about -50%; inconclusive = mostly about -30% to -49%
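THP-1 cells pretreated 1 hr with compounds (up to 57.5 uM final), then stimulated with LPS (250 ng/mL final) plus ATP (1.25 mM final); secreted IL-1B measured by AlphaLISA after 16 hr, decreased signal indicating inhibition.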
TDP1 cell CPT – DT40-hTDP1 cell growth loss with CPT; Potency, µM (titrated, usually from 46.2 µM), usual class: inhibitors; chicken DT40 Tdp1-/-;hTDP1 cells + 20 nM CPT, ATP luminescence, 48 h; AID 686979; 420,000 compounds, 12% hits; also: nearly all actives have a fitted effect of over 55% in size
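Chicken DT40 Tdp1-/- cells stably complemented with human TDP1 were seeded at 400 cells/well in medium containing 20 nM camptothecin, exposed to pin-transferred compounds, and grown at 37 °C for at least 48 hr. Viability was read as ATP luminescence.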
HT1080 IDH1KD tx – HT-1080 IDH1 knockdown cell toxicity (counter line); HT-1080 IDH1 knockdown viability, ATP luminescence, 48 h; Potency, µM (doses to about 46.1 µM), usual class: cytotoxic; 360,000 compounds, 2% hits
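Luminescent ATP read-out (CellTiter-Glo, 10 min at room temperature) after 48 h compound exposure at 37 °C gave viability of IDH1-knockdown HT-1080 cells. Activity was normalised to DMSO and cell-free wells, then fitted as concentration-response curves.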
HT1080NT lethal – kills 2HG-producing HT-1080-NT fibrosarcoma cells; HT-1080-NT fibrosarcoma viability, CellTiter-Glo ATP luminescence, 48 h; Potency, µM (series often up to 46.1 µM), usual class: cytotoxic; 360,000 compounds, 1.6% hits;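 also: NT is the 2HG producing partner of a matched IDH1 knockdown line; nearly all actives have a fitted effect of over 55% in size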
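Luminescent CellTiter-Glo readout after 48 hours of compound exposure at 37 degrees C defined viability of HT-1080-NT cells. Activity was normalized to DMSO wells and cell-free media wells; concentration-response curves were fitted and assigned curve classes.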
DT40 TDP1 no CPT – qHTS for Inhibitors of human tyrosyl-DNA phosphodiesterase 1 (TDP1): qHTS in cells in absence of CPT | 420,000 compounds, 15% hits | Potency, µM (titrated, usually from 46.2 µM), actives largely listed as inhibitors | DT40 Tdp1-/- hTDP1 cells, no CPT, ATP luminescence, 48 h | AID 686978, 2013; also: nearly all actives have a fitted effect of over 55% in size
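Compound effects on proliferation are scored in DT40 Tdp1-/-;hTDP1 cells in the absence of CPT. ATP levels (CellTiter-Glo luminescence) are recorded after a ≥48 hr, 37 °C incubation.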
Hits are given with their value; n = inactive; u = inconclusive; x = no result shown; [ ] = another dose, or the depositor's remark. The list is not random: actives were taken first. Their share in the collection is about 19%. Unless noted, calls follow the shape of the dose curve; as a rule, active = well fitted curve in the direction sought with a large enough effect; inconclusive = small, poorly fitted or top-dose-only effect, or another doubt; inactive = no such curve, though single readings can be large; an effect the other way counts as inactive or inconclusive.

SMILES	IL-1B inflam inh	TDP1 cell CPT	HT1080 IDH1KD tx	HT1080NT lethal	DT40 TDP1 no CPT
CC1CC(C)CN(c2nc3c(c(=O)n(C)c(=O)n3C)n2CCSc2nc3ccccc3o2)C1 (stereo not drawn)	n	18µM	n	n	15µM
COc1ccccc1CCNC(=O)Cn1ccc2cc(S(=O)(=O)N3CCC(C)CC3)ccc21	u	u	n	n	u
CCOC(=O)c1cccc(NC(=O)/C=C/c2ccc([N+](=O)[O-])cc2)c1	n	14.6µM	n	n	8.2µM
Cc1ccc(-c2noc(-c3ccc(NCc4cccnc4)c([N+](=O)[O-])c3)n2)cc1	x	u	x	x	5.2µM
O=C(NC(=S)Nc1ccc(N2CCCCC2)c(Cl)c1)c1cccs1	n	7.3µM	n	n	5.8µM
Cc1ccc(OCC(=O)NC2=NCCS2)cc1	n	n	n	n	n
O=C(NCCCc1nc2ccccc2n1Cc1ccccc1Cl)c1ccco1	x	29µM	x	x	16µM
COc1ccc(C(=O)N2CCN(c3ncccn3)CC2)cc1	n	n	n	n	n
Cc1ccc(Cn2c(SCCN3CCCCC3)nc3c2c(=O)n(C)c(=O)n3C)cc1	n	u	n	n	14.6µM
CCCN1C(=O)CC(c2ccc(OC)c(OC)c2)C1=O (stereo not drawn)	n	n	n	n	n
Cc1ccc(C)c(NC(=O)CCc2c(C)nn(-c3ccc(N4CCCCC4)nn3)c2C)c1	n	u	n	n	u
CCOC(=O)c1sc(=S)n(C)c1NC(=O)c1cccc(Br)c1	n	21µM	u	u	21µM
CCOC(=O)C1CCCN(S(=O)(=O)c2cccs2)C1 (stereo not drawn)	n	n	n	n	n
S=C(Nc1ccc(Br)cc1Cl)N1CCCC1	n	n	n	n	n
CCn1c2ccccc2c2cc(NC(=O)C3CCN(S(=O)(=O)c4cccs4)CC3)ccc21	n	16µM	n	n	21µM
COc1ccc(-c2c(NC(=O)C(C)C)n(C)c3ccccc3c2=O)cc1	n	n	n	n	n
CN(C)c1ccc(-c2ccnc3c2CC(C)(C(=O)Nc2cccc(C(F)(F)F)c2)O3)cc1 (stereo not drawn)	n	n	n	n	u
CC1(C(=O)NCc2ccccc2)CN(S(C)(=O)=O)CC(=O)N1C1CC1 (stereo not drawn)	n	n	n	n	n
CCO[C@@H]1O[C@H](C(COCc2ccccc2)OCc2ccccc2)[C@H](OCc2ccccc2)[C@H]1O (stereo partly drawn)	x	11.4µM	x	x	u
O=C(Cc1ccc(OCCC2CCCCC2)cc1)NO	x	7.1µM	x	x	10µM
CN(CC(=O)Nc1cccnc1)S(=O)(=O)c1ccccc1	n	n	n	n	n
O=C(Nc1ccc(Cl)cc1)c1cc2c(cc1O)[nH]c1ccccc12	-95.1	3.26µM	14.6µM	14.6µM	4.11µM
C/C(=N/OC(=O)c1c(-c2ccccc2Cl)noc1C)c1cnccn1	n	n	n	n	u
COc1ccc(-c2[nH]ncc2CN2CCC(c3ccncc3)CC2)cc1F	n	n	n	n	n
Cc1ccc(C)c(Cn2nnc(C(=O)NCc3ccccc3)c2N)c1	x	n	x	x	u
SMILES	IL-1B inflam inh	TDP1 cell CPT	HT1080 IDH1KD tx	HT1080NT lethal	DT40 TDP1 no CPT
Cc1ccc2[nH]c3c(c2c1)CN(C(=O)CN1CCCCC1)CC3	n	u	n	n	u
Cc1ccc(-n2nc(C)c(NC(=O)CCl)c2C)cc1C	-104	8.2µM	u	u	8.2µM
O=C(CCCn1c(SCc2cccc(F)c2)nc2ccccc2c1=O)NCC1CCCO1 (stereo not drawn)	-78.6	u	n	n	u
C#CCN(C[C@@H]1[C@@H](OC(=O)NCc2ccccc2)[C@@H](OC(=O)NCc2ccccc2)CN(C(=O)OC(C)C)N1C(=O)OC(C)C)S(=O)(=O)c1ccc(C)cc1	-57.6	20.6µM	n	n	11.6µM
CCOC(=O)c1sc(=S)n(CC)c1NC(=O)c1ccccc1C	n	n	n	n	n
COc1cccc(-c2nn(C)c3sc(C(=O)NCc4ccc(C)o4)cc23)c1	n	u	u	n	23µM
CSCCC(NS(=O)(=O)c1ccc2c(c1)oc(=O)n2C)C(=O)N1CCN(c2ccc(F)cc2)CC1 (stereo not drawn)	x	n	x	x	u
CCCCNC(=O)c1[nH]c(=O)cnc1-c1ccccc1	n	n	n	u	n
O=C1C(NS(=O)(=O)c2ccccc2)=C(N2CCN(c3ccc(F)cc3)CC2)C(=O)c2ccccc21	n	u	n	u	u
CC(Nc1nc(-c2ccc(F)cc2)cs1)c1nc2cc(C(F)(F)F)ccc2n1CCCO (stereo not drawn)	n	u	n	n	16µM
C[C@H](CO)N1C[C@H](C)[C@H](CN(C)S(C)(=O)=O)OCc2cnnn2CCCC1=O	n	n	n	n	n
O=C(NCc1ccccc1F)C1CCCN1S(=O)(=O)c1ccc(F)cc1 (stereo not drawn)	n	u	n	n	n
